The full ranking holds about 39,000 sequences; the median of “fluorescence intensity (a.u.)” is about 4,300, and the highest 2% start at about 39,000. What follows is part of a selection rich in the highest values, with near analogues and random picks from the rest.

The test addresses T1, OsSMF1 (Oryza sativa, UniProt Q6ZLB0 1-436).
T1 sequence: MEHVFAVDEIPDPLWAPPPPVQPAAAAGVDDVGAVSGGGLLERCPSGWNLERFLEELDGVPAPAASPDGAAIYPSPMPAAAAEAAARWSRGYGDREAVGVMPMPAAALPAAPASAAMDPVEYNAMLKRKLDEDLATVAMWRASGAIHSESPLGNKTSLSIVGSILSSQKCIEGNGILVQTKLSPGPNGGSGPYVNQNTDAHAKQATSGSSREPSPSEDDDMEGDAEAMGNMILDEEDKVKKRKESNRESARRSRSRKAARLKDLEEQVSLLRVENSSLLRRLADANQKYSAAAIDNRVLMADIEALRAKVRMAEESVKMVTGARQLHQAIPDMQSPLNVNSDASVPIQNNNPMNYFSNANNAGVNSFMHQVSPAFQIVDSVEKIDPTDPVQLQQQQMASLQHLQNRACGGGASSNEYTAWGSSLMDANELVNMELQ
The test can be described thus: protein-binding microarray (RPBM); PBS, 2% BSA, 51.3 ng/ul salmon testes DNA, 50 uM zinc acetate, 200 nM TF, 25 C, 1 h; high values mean tight binding. The settings on record: protein: recombinant; tags: N-terminal polyhistidine and DsRed monomer fusion (pET32a); chain copies: 2; label: CyDye5-dUTP incorporated in the synthesized complementary strand; 3' TTTTT single-stranded linker to array surface; dsDNA, one strand shown. In outline: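 The binding signal is fluorescence intensity per feature, in arbitrary units, read on an Axon 4000B scanner. Polyhistidine- and DsRed-tagged transcription factors (N-terminal fusions) from E. coli BL21-CodonPlus were purified on Ni–NTA and applied at 200 nM for 1 h at 25 °C to a double-stranded, BSA-blocked custom Agilent array in buffer with 50 µM zinc acetate.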
With “ACATGATTTGTGCTCCATGACCTCTTTCTTCTATTATCTACGGAGTCACCTAGTGCAG”, the binding signal is 7980 fluorescence intensity (a.u.).
In the case of “ACCAAATTTTAGCAATACCAAAATTTTGGCATAGTTGCCACGGAGTCACCTAGTGCAG”, the binding signal is 7010 fluorescence intensity (a.u.).
Take “GTTCTGTCTTAACCTGCTTTCATATTAATTGTTAAAGTTGCGGAGTCACCTAGTGCAG”: the binding signal is 3280 fluorescence intensity (a.u.).
With “AGCAACCAAATCTTCCCAATTCTCACTTGCTCCTAGATACCGGAGTCACCTAGTGCAG”, the binding signal was 3840 fluorescence intensity (a.u.).
In the case of “GTTTATTCCAAGTGGTGGATGCTGATGAATTAAGTATATACGGAGTCACCTAGTGCAG” it was 3140 fluorescence intensity (a.u.); in that of “TTGCTAGTTGGTACAAAGTAAGCATGCAACACTTGTATGCCGGAGTCACCTAGTGCAG”, 42200 fluorescence intensity (a.u.); in that of “TGGCGCGACTGCTCGGGTCACCATAAATACGGGTAGGTGGCGGAGTCACCTAGTGCAG”, 3940 fluorescence intensity (a.u.).
For “GCTTCTGCTGTGGCTGTGCTGAGCTTTCACAGTCACAGCCCGGAGTCACCTAGTGCAG”, the binding signal is 3550 fluorescence intensity (a.u.).
As for “GCGGAGCCGACGCGGCGGCGATGCTCGGCCGCGTGGCGGTCGGAGTCACCTAGTGCAG”, the binding signal was 3840 fluorescence intensity (a.u.).
In the case of “GTCAGGTGGCGGCGGCGGCGGTGGTGGCGGTGGAGGTGGACGGAGTCACCTAGTGCAG”, the binding signal was 5570 fluorescence intensity (a.u.).
In the case of “CATAGCCTTTTGCATATGCGTCAAGCGTCTATACGATTCGCGGAGTCACCTAGTGCAG” it was 3900 fluorescence intensity (a.u.).
Regarding “TATGTGTTGACACCAAGGCTGACTCGGTTTTCGTCAAGGTCGGAGTCACCTAGTGCAG”, the binding signal was 6530 fluorescence intensity (a.u.).
As to “GGATGGACGTGTGGGGCCTCGCCGTCAGCATTTGCTCCTTCGGAGTCACCTAGTGCAG”, the binding signal is 4560 fluorescence intensity (a.u.).
Take “GAGGGGCGCGGGCGCCGAGCTCCATCTGGCGAGCAGGGTACGGAGTCACCTAGTGCAG”: the binding signal was 42200 fluorescence intensity (a.u.).
For “CCAGCATCGCCGGCAGATCCACGTCGAGCATCGCGGCAGGCGGAGTCACCTAGTGCAG” the value was 5190 fluorescence intensity (a.u.); for “AGTCTCTAACTAAACACCATATATCTCTATTAATTACTACCGGAGTCACCTAGTGCAG”, 16000 fluorescence intensity (a.u.); for “GCCCGCCCGTCCCGTCCGACGTCCGCGTCACGCACGCGCGCGGAGTCACCTAGTGCAG”, 7940 fluorescence intensity (a.u.).
In the case of “GACTGTACACATGAAGGAACATATGTGCTGAAATACTGTACGGAGTCACCTAGTGCAG” it was 26100 fluorescence intensity (a.u.); in that of “CCGAGAGAAAGAGAGCAAGAGAGAGAGACGGGCTCAAGAGCGGAGTCACCTAGTGCAG”, 4560 fluorescence intensity (a.u.).
Consider “TTAGGCCTCTCACAGTGCTCTTAGCTGGACCGGTGCTACACGGAGTCACCTAGTGCAG”, for which the binding signal was 3920 fluorescence intensity (a.u.).
For “CACCTGCAGCTGCCACGTCAGAGCCACGTCGGATTCCAACCGGAGTCACCTAGTGCAG”, the binding signal is 40800 fluorescence intensity (a.u.).
Turning to “TTACGAGACGAATCTTTTAAGACTAATTGCTCCATGATTTCGGAGTCACCTAGTGCAG”, the binding signal is 3280 fluorescence intensity (a.u.).
Consider “GCCTCGTTTGATTGGTCACATGCATGGAAAGAGACTCACACGGAGTCACCTAGTGCAG”, for which the binding signal was 16700 fluorescence intensity (a.u.).
Regarding “TCCAGCTCTGAATTTCACTCTGCATGCATAAGTTGCAGGACGGAGTCACCTAGTGCAG”, the binding signal is 48100 fluorescence intensity (a.u.).
Consider “TCCCTTGTCGACACATGCGTGTCAGCTCCAGGTTTATAACCGGAGTCACCTAGTGCAG”, for which the binding signal is 6370 fluorescence intensity (a.u.).
On to “CTGCGCGTAGAAGTGACGCAAGAAGGCAGCGGGCCCACTACGGAGTCACCTAGTGCAG”, for which the binding signal was 3230 fluorescence intensity (a.u.).
In the case of “TTCTTCCCTTCACATAGGAATTGGATGATGTGGAGACTTTCGGAGTCACCTAGTGCAG”, the binding signal is 7630 fluorescence intensity (a.u.).
Consider “GCGAGCTGTGCCGTTCTTGATCACCGAGGCGATGGCGGCGCGGAGTCACCTAGTGCAG”, for which the binding signal is 39200 fluorescence intensity (a.u.).
Regarding “CCGACGAGGACGAGGCGGCGTGGTCGAAGCCGGCGGTCGGCGGAGTCACCTAGTGCAG”, the binding signal is 42500 fluorescence intensity (a.u.).
With “ATTTTGACTGATGTGACGTTTGCGTGGCTGGTTTGATTAGCGGAGTCACCTAGTGCAG”, the binding signal was 4770 fluorescence intensity (a.u.).
Take “CGTCGCCGTCGCCTCGCCTCGTCACGGCCGCCTCCGCCATCGGAGTCACCTAGTGCAG”: the binding signal was 7920 fluorescence intensity (a.u.).
As for “TAAAATCTAGATGCAATGAGTTATTTCATATGATTTGAAACGGAGTCACCTAGTGCAG”, the binding signal was 17000 fluorescence intensity (a.u.).
For “GATCAGATCGCACGCTGAGACGTATAGACGACGTGGGTCCCGGAGTCACCTAGTGCAG” the value was 4650 fluorescence intensity (a.u.); for “AGAAGCGCGCCGAGGAGGCCCGCTCGTTCAACCGCGCCGCCGGAGTCACCTAGTGCAG”, 65500 fluorescence intensity (a.u.); for “GAGCAGGAGGAGCTGAGCGACTCCGAGTCGGGCGCCGAGTCGGAGTCACCTAGTGCAG”, 40100 fluorescence intensity (a.u.).
With “ATTTAATGTTGTCCTAGCTAGATCCATCCAAGGCTCCAAACGGAGTCACCTAGTGCAG”, the binding signal is 3590 fluorescence intensity (a.u.).
As for “TAGCAGCCAATTAGTCCACTTAATCACCCATGGATCGCGACGGAGTCACCTAGTGCAG”, the binding signal was 3490 fluorescence intensity (a.u.).
On to “ATGGTTAGCATTAATCACTAATCACGTCATCATTAGTGCTCGGAGTCACCTAGTGCAG”, for which the binding signal was 4040 fluorescence intensity (a.u.).
As for “AGGAGGGGTGGAGCTGGAGCTGGAGCTGTGCCAAACAGGCCGGAGTCACCTAGTGCAG”, the binding signal is 3190 fluorescence intensity (a.u.).
As to “CATCATGTCCTATCTGAACTGTTACAACCACGACGTAGTACGGAGTCACCTAGTGCAG”, the binding signal was 3320 fluorescence intensity (a.u.).
“CTCATCTCAAGCTTTTCTCTCTCTCTCTCTCTTTGCACTACGGAGTCACCTAGTGCAG”: the binding signal is 4680 fluorescence intensity (a.u.).
In the case of “ACCTGTTGTACTTAGTTACGGCGACACGTTTGCATCAGGCCGGAGTCACCTAGTGCAG”, the binding signal was 6860 fluorescence intensity (a.u.).

For the origin of these results see article PMC7819943, “Rice protein-binding microarrays: a tool to detect cis-acting elements near promoter regions in rice”.
